Most compounds without a hit are left out; they make up all but 17% or so of the library.
TDP1 inh – TDP1 (human) enzyme inhibition; actives 0.28% (n = 350,000); Potency, µM (titrated, usually from 130 µM), for inactives: at the top dose activity change, negative = inhibition, hits mostly inhibitors; recombinant TDP1, AlphaScreen DNA substrate cleavage; note: % is set by controls: 0 for no effect and ±100 for the full control effect; nearly all actives have a fitted effect of over 40% in size
Target sequence (Q9NUW8 whole entry, looked up): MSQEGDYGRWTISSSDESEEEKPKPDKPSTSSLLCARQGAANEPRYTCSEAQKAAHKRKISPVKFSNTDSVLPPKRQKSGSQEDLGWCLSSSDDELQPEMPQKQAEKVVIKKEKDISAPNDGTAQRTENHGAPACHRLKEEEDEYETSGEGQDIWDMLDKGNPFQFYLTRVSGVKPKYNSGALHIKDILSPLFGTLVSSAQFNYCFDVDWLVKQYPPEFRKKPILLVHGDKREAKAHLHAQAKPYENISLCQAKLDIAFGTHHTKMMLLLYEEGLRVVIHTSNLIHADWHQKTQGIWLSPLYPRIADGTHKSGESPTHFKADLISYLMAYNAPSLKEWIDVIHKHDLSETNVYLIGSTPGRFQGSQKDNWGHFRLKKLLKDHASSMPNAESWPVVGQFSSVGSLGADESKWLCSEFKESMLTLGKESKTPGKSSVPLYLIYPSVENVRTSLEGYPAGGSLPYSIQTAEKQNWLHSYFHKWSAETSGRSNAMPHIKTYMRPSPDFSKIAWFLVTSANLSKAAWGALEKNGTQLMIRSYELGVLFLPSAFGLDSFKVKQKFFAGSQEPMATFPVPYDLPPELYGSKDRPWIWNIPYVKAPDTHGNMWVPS
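Steps: enzyme plus compound, 15 min RT; add biotin/phosphotyrosine-FITC oligonucleotide (15 nM final), react 5 min; add donor/acceptor beads (10 ug/ml final), 10 min; read AlphaScreen. Tdp1 at 1 nM final.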
TDP1 cell CPT – growth inhibition of DT40 Tdp1-/-;hTDP1 cells with camptothecin (screen for TDP1 inhibitors). Potency, µM (highest dose often 46.2 µM), for the others: top-dose activity change, negative = growth inhibition, most hits filed as inhibitors. chicken DT40 Tdp1-/-;hTDP1 cells + 20 nM CPT, ATP luminescence, 48 h. actives 12% (n = 420,000); note: % is set by controls: 0 for no effect and ±100 for the full control effect; nearly all actives have a fitted effect of over 55% in size
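Cell growth measured by CellTiter-Glo luminescence after a minimum 48 h, 37 C compound exposure with 20 nM CPT in Tdp1-knockout DT40 cells stably expressing hTDP1, seeded 400/well; qHTS titration format.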
TDP1 cell noCPT – qHTS for Inhibitors of human tyrosyl-DNA phosphodiesterase 1 (TDP1): qHTS in cells in absence of CPT | DT40 Tdp1-/- hTDP1 cells, no CPT, ATP luminescence, 48 h | Potency, µM (series often up to 46.2 µM), for the others: top-dose activity change, negative = growth inhibition, hits mostly inhibitors | actives 15% (n = 420,000) | AID 686978, 2013; note: % is set by controls: 0 for no effect and ±100 for the full control effect; nearly all actives have a fitted effect of over 55% in size
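DT40 Tdp1-/-;hTDP1 cells, no CPT (DMSO vehicle only), 400 cells/well; compounds pin-transferred; ≥48 hr, 37 °C; CellTiter-Glo 30 min RT dark, luminescence read.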
ClpP mod – qHTS Assay for Activators of ClpP. Potency, µM (series often up to 57.5 µM), for inactives: at the top dose activity change, negative = active. purified B. subtilis ClpP, FRET peptide cleavage, 20 min. ATP-dependent Clp protease proteolytic subunit (Bacillus subtilis (strain 168)), P80244. AID 651965, 2013. actives 1.9% (n = 340,000); active = well fitted falling curve with a large enough effect; inconclusive = small, poorly fitted or top-dose-only effect; inactive = no such curve, though single readings can be large or run the other way; note: the source files actives as falling curves though it sought activators and does not explain the sign; nearly all actives have a fitted effect of over 65% in size
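Buffer: 100 mM Tris/HCl pH8, 100 mM KCl, 0.05% low protease BSA, 2.5% glycerol, 0.01% Tween-20. ClpP 10 microg/mL final; 20 min RT; delta FRET normalized to ADEP and DMSO controls.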
Starred values were filed as active, the others as inactive; ? = inconclusive; . = no result shown; [ ] = dose if it differs, or a comment. Unless noted, calls come from the whole dose curve; as a rule, active = well fitted curve in the direction sought with a large enough effect; inconclusive = small, poorly fitted or top-dose-only effect, or another doubt; inactive = no such curve, though single readings can be large; an effect the other way counts as inactive or inconclusive. Potency is the fitted concentration of half-maximal effect.

SMILES	TDP1 inh	TDP1 cell CPT	TDP1 cell noCPT	ClpP mod
OC[C@H]1O[C@H](OC[C@H]2OC(O)[C@H](O)[C@@H](O)[C@@H]2O)[C@H](O)[C@@H](O)[C@@H]1O (stereo not given in full)	.	-16%	-1%	-1%
CCCOc1ccccc1OCC(=O)Nc1cccc(S(=O)(=O)NC2=NCCC2)c1	1%	?	15µM*	-4%
Cc1nn(-c2ccccc2)c(Cl)c1/C=N/Nc1nc2ccccc2n1C	3%	26µM*	15µM*	0%
O=C(O)CCCC(=O)N1CCN(c2cccc(Cl)c2)CC1	2%	-3%	3%	-6%
CCOC(=O)c1[nH]c(C)c(CCC(=O)N2CCN(c3ccc(Cl)cc3)CC2)c1C	8%	?	23µM*	0%
COc1ccccc1CNC(=O)c1c(O)nc2cc(C)ccn2c1=O	-2%	4%	-10%	-4%
CC(=O)N1c2ccc(S(=O)(=O)N(C)c3cc(C)ccc3C)cc2CC1C (stereo not given)	.	?	23µM*	-13%
CCn1c(SCC(=O)Nc2nccs2)nnc1-c1ccc(S(=O)(=O)N2CCCCCC2)cc1	6%	16µM*	18µM*	12%
CC(C)(C)OC(=O)C[C@H]1C/C=C\C[C@H](CC(=O)N[C@H](CO)Cc2ccccc2)C(=O)N[C@@H](Cc2ccccc2)COC1=O	-2%	16µM*	15µM*	0%
O=S(=O)(c1ccc(Cl)cc1)c1nc(-c2ccco2)oc1SCc1ccc(F)cc1	0%	?	?	-12%
O=C(c1cc(COc2cccc(C(F)(F)F)c2)on1)N1CCCC1	.	?	?	1%
O=C1CC(c2ccsc2)c2ccc3ccccc3c2N1 (stereo not given)	-1%	-3%	?	.
CC(=O)NC(CCc1ccc(Cl)c(Cl)c1)c1cccc(O)c(=O)c1 (stereo not given)	.	23µM*	7.3µM*	-3%
Cc1ccc(C)c(CN2CCC(CNC(=O)Nc3ccc(C)c(C)c3)CC2)c1	.	?	15µM*	.
CCOC(=O)c1c(-c2ccccc2)csc1NC(=O)c1cc(=O)c2ccc(C)cc2o1	9%	-17%	-19%	-1%
O=C(Cn1ncn2cccc2c1=O)N1CCCCC1	-5%	5%	0%	0%
COc1ccccc1CNC(=O)C1CCN(C(=O)c2sccc2-n2cccc2)CC1	2%	-23%	?	-2%
CC(=O)c1cc(F)c(N2CCOCC2)cc1C	4%	-14%	1%	-1%
O=C(Nc1nnc(C2=COCCO2)o1)c1cccc(C(F)(F)F)c1	3%	26µM*	15µM*	-1%
CCNC(=O)C1(C)CCN(C(=O)c2ccc(F)cc2Cl)C1 (stereo not given)	.	-22%	13%	1%
COc1ccccc1-c1nc(CNC(=O)NC2CCCCC2)c(C)o1	4%	-16%	-8%	-23%
Cc1nc(N)c(CC(Br)CBr)c(Cl)n1 (stereo not given)	2%	8.2µM*	7.3µM*	-1%
O=C(NC1CCCC1)C(C1CC1)n1c(-c2ccccn2)nc2ccccc21 (stereo not given)	.	9.2µM*	7.3µM*	4%
CC(=O)O[C@H]1C2=CO[C@H](C)[C@H]3[C@H]4C5=C([C@H](O)[C@H]6O[C@@H]6C5=O)[C@H](O[C@H]4C)[C@@]23C(=O)[C@H]2O[C@@H]21	1%[21 µM]	.	.	.
Cc1ccc2c(c1Br)/C(=N/N1C(=O)c3ccccc3C1=O)C(=O)N2	2%	21µM*	23µM*	1%
O=c1cc(O)c2sc(Nc3ccc(Cl)c(F)c3)nc2[nH]1	.	5.2µM*	4.6µM*	.
COc1cc(/C(O)=C(\C#N)c2nc3ccccc3[nH]2)cc(OC)c1OC	.	?	13µM*	5%
O=C(Cc1cccs1)NCc1cccc(Br)c1	.	-12%	10%	-3%
CC1CN(CCNC(=O)C2CCCc3c2[nH]c2ccccc32)Cc2ccccc2O1 (stereo not given)	.	18%[9.04 µM]	?	.
COc1ccc(C2C=C(c3ccc(Br)cc3)Nc3nnnn32)c(OC)c1 (stereo not given)	4%	-98%	23µM*	-12%

Screening results from PubChem.
